Screening results as filed in PubChem BioAssay.
Vaccinia Venus = inhibitors of vaccinia virus (Venus reporter). Vaccinia virus Venus reporter expression, fluorescence. 0.46% of 330,000 active. AID 720580. Potency, µM (titrated, usually from 36.5 µM), for the others: at the top dose activity change, negative = inhibition, hits mostly inhibitors; calls by dose curve; tested in A549 cells; also: potency is read from the fitted curve at half-maximal effect; nearly all actives have a fitted effect of over 30% in size
HCV inhibitor = blocks hepatitis C virus; AID 651820; 3.4% of 340,000 active; Huh7.5.1 HCVcc-Cre infection, luciferase reporter, 44 h; Potency, µM (series often up to 41.8 µM), for inactives: at the top dose activity change, negative = inhibition, actives largely listed as inhibitors; active = well fitted inhibition curve with a large enough effect; inconclusive = small, poorly fitted or top-dose-only effect, or another doubt; inactive = no such curve, though single readings can be large or run the other way; also: potency is read from the fitted curve at half-maximal effect
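1,000 cells/well; 4 h culture; + compound; + HCVcc-Cre (~0.5 moi); 44 h; luciferase substrate, RT 15 min; read 15 sec.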
VACV mCherry inh = vaccinia inhibition (mCherry reporter); Vaccinia virus mCherry reporter infection, fluorescence; Potency, µM (doses to about 36.5 µM), without a hit: top-dose activity change, negative = inhibition, most hits filed as inhibitors; 0.63% of 310,000 active; AID 720579; calls by dose curve; tested in A549 cells; also: potency is read from the fitted curve at half-maximal effect; nearly all actives have a fitted effect of over 35% in size
HCMV inh = inhibitors of human cytomegalovirus; AID 1259415; 4.5% of 410,000 active; HFF cells, HCMV-luciferase reporter, 72 h; hits give low values; activity change, negative = inhibition, % at 57.5 µM; in the data active = activity change below about -60%; inconclusive = no clear call, values can overlap the other calls; inactive = above about -39%
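Cell-based, HFFs, 1000 cells/well, 16 h 37C; cpds in DMSO + HCMV-luc, MOI 1 PFU/cell; 72 h 37C; OneGlo luminescence after 5 min RT; norm. to buffer vs Salinomycin 10uM.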
FMDV antiviral = blocks foot and mouth disease virus | AID 1159524 | 1.2% of 410,000 active | FMDV antiviral cell-based qHTS | Potency, µM (titrated, usually from 57.9 µM), inactives show at the top dose activity change, negative = inhibition, usual class: inhibitors; calls by dose curve; tested in HEK293T cells; also: read-out not given here; potency is read from the fitted curve at half-maximal effect; nearly all actives have a fitted effect of over 45% in size
* hit, by the source's call; i = inactive; u = inconclusive; x = no result shown; + = active, no number; [ ] = remark or other dose. Rows were chosen to be rich in hits. Some 7.3% of all compounds tested hit in one or more screens of this group. % is scaled to controls: 0 for no effect and ±100 for the full control effect.

SMILES | Vaccinia Venus | HCV inhibitor | VACV mCherry inh | HCMV inh | FMDV antiviral
COc1ccc(NC(=O)COc2ccccc2C(=O)Nc2ccccc2)cc1 | -10.2% | x | -14.1% | x | x
O=C(NCC1CCCO1)C(=Cc1cccc([N+](=O)[O-])c1)C(=O)NCC1CCCO1 (configuration not stated) | u | u | 12.6µM* | -98.5* | u
CCN(CC)C(=O)Cn1cc(S(=O)(=O)CC(=O)Nc2ccc(C(N)=O)cc2)c2ccccc21 | x | 0.562µM* | x | -19.1 | 0.5%
O=C(NCc1cccc(C(F)(F)F)c1)c1ccc2c(c1)OCO2 | x | -7.7% | x | 29.2 | 11.2%
O=C(C1CCN(Cc2cccs2)CC1)N1CCN(Cc2ccc3c(c2)OCO3)CC1 | -10.1% | u | -2.7% | -103.6* | -21.1%
COc1cc(NC(=O)CN2C(=O)C(c3ccc(C)cc3)=NC23CCCCCC3)cc(OC)c1 | -10.8% | x | -21.3% | -27.6 | 19.2%
COc1ccc(CNC(=O)c2cc3c(=O)n4cccc(C)c4nc3n(CC3CCCO3)c2=N)cc1 (configuration not stated) | x | -15.7% | x | -13.0 | -23.0%
Cc1noc(C)c1C(=O)N1CCC1(C)C(=O)NS(=O)(=O)Cc1cccc(Cl)c1 (configuration not stated) | -2.4% | x | 24.6% | 15.6 | -7.7%
O=C(c1cc(Br)c(Br)s1)N1CCc2ccccc2C1 | x | -5.9% | x | 31.5 | 25.5%
COc1c2ccccc2nn1CCCCCO | x | x | x | 3.1 | x
CCN(CC)S(=O)(=O)c1cccc(-c2nnc(SCCOc3ccccc3)o2)c1 | -20.5% | u | -16.1% | -67.9* | u
O=NNc1nc2ccccc2n1Cc1ccccc1 | x | u | x | -80.0* | -11.6%
Cc1cc(C(=O)CN2C(=O)c3ccccc3S2(=O)=O)c(C)n1C(C)C | -13.0% | -4.4% | -9.7% | + | u
CC1OC(OC2C(O)CC(OC3C(O)CC(OC4CCC5(C)C(CCC6C5CCC5(C)C(C7=CC(=O)OC7)C(O)CC65O)C4)OC3C)OC2C)CC(O)C1O (configuration not stated) | 0.316µM* | u | x | -97.3* | u
CCOc1ccc(CCNC(=O)C2CCN(C(=O)N3CC(CC)Oc4ccc(C)cc43)CC2)cc1 (configuration not stated) | -21.8% | x | -15.2% | -21.0 | 28.2µM*
CCCCCCCCCCCCCCCC[N+](C)(C)CCl | u | 12.0% | -17.5% | u | -21.0%
Cc1cccc(NC(=S)N(CCc2ccncc2)C(C)C)c1C | -16.9% | 0.5% | -16.7% | 9.3 | 15.9%
COc1cc(CNCCSc2nnnn2C)ccc1OCc1ccc(C)cc1 | -13.4% | x | -15.9% | 26.1 | 3.6%
Cc1cccc(C(=O)Nc2ccc(C(=O)/C=C/c3ccncc3)cc2)c1 | -18.2% | -12.3% | i | -101.3* | 10.5%
Cc1cc(N/N=C/c2ccc(N(C)C)cc2)nc(NCc2ccccc2)n1 | x | u | x | -18.5 | u
CCNc1nn2ccccc2c1/C=C(\C#N)C(=O)OCC | -29.8% | 10µM* | -19.1% | -14.7 | -16.5%
CCc1nc2cc(C(=O)N3CCCN(C=O)CC3)cc(NC(=O)c3ccccc3OC)c2n1C | -0.2% | x | -6.8% | x | -1.1%
O=C(O)CCn1c(=O)c2ccccc2c2ccccc2c1=O | -9.2% | 13.4% | -13.6%[1.46 µM] | -101.0* | -24.1%
COc1ccc(CNC(=O)Cc2ccc(NC(=O)N3CCSc4ncccc43)cc2)cc1 | -11.6% | x | -11.0% | 0.0 | -13.9%
Brc1ccc(OCc2ccccc2)c(CNCc2ccncc2)c1 | x | 10µM* | x | -29.1 | u
SMILES | Vaccinia Venus | HCV inhibitor | VACV mCherry inh | HCMV inh | FMDV antiviral
O=C(Cn1ncc(Cl)c(Cl)c1=O)N1CCN(Cc2ccccc2)CC1 | x | 3.55µM* | x | -82.6* | u
Cc1nc(N2CCN(C)CC2)c2c(C)c(C(=O)Nc3ccc(C)c(F)c3)sc2n1 | x | 8.91µM* | x | 35.3 | 0.0%
CCN(CC)CC(=O)c1c(C)n(C)c2ccc(OC)cc12 | -11.6% | x | -5.4% | x | x
COc1ccc(C(O)(C2CCCCC2)C(CN2CCOCC2)c2ccccc2)cc1 (configuration not stated) | x | -20.2% | x | -60.6* | -10.0%
COc1cc(C(=O)Nc2cccc(S(=O)(=O)N3CCCC3)c2)cc(OC)c1C | x | u | x | -31.4 | u
O=C(C(=O)c1cc(Br)ccc1O)c1cc(Br)ccc1O | u | u | u | -97.3* | -3.4%
O=C(OCn1ncc(Br)c(Br)c1=O)c1ccccc1Cl | u | u | u | x | 14.1µM*
O=C(Cn1c(=O)n(Cc2ccc(F)cc2)c(=O)c2sc3ccccc3c21)Nc1ccc(F)cc1F | -22.5% | x | -20.7% | 4.6 | 10.3%
C[N+]1=C(/C=C/Nc2ccccc2Cl)C(C)(C)c2ccccc21 | 103.8% | u | 34.1% | -32.7 | -27.7%
COC(=O)c1cc(=O)n(Cc2ccc(OC)c(OC)c2)c(=Nc2ccc(F)cc2)s1 | -4.3% | 11.2µM* | 1.5% | -36.3 | 12.6µM*
COc1ccc(-c2cn[nH]c2-c2ccc(OCc3ccc([N+](=O)[O-])cc3)cc2O)cc1OC | x | u | x | -96.0* | 15.8µM*
COc1cc(/C=C2\SC(=Nc3ccc(O)cc3)NC2=O)cc(OC)c1OC | -10.0% | 3.98µM* | -6.0% | -3.5 | -6.8%
CCOc1ccc(NC(=O)Cn2c(=O)c(CNc3ccc(CC)cc3)cc3cc4c(cc32)OCO4)cc1 | 5.5% | x | -13.7% | 8.9 | -5.8%
O=C1CCCN2N=C(SCC(=O)Nc3ccccc3C(F)(F)F)SC2=N1 | -13.6% | x | -20.5% | 72.3 | -13.5%
COc1ccc(O)c(CN2CCC3(CC2)c2ccccc2[C@@H](NC(=O)c2cccc(F)c2)[C@@H]3OC)c1 | -7.0% | x | -17.8% | x | 2.0%
CC(C)C[C@H]1CN([C@@H](Cc2ccccc2)CN2CCC[C@H]2CN2C(=O)C(=O)NC[C@@H]2Cc2ccc(O)cc2)C(=O)C(=O)N1CC1CCCCCC1 | -4.1% | x | 6.3% | -86.9* | 3.1%
Cc1cc(C(=O)CN2C(=O)c3ccccc3S2(=O)=O)c(C)n1-c1ccccc1 | -7.9% | u | i | -89.4* | u
C(=Nc1ccc2ccccc2n1)c1ccccn1 | 2.1% | x | -11.3% | x | x
COc1cccc(CCNC(=O)c2ccc(OC)c(OC3CCN(C(C)C)CC3)c2)c1 | x | -13.7% | x | 7.1 | -6.0%
Clc1ccc(-c2ccc(CN3CCCCC3)o2)cc1 | x | -25.4% | x | 6.5 | 32.3%
Cc1ccc(NC(=O)c2oc3ccccc3c2NC(=O)C2CCCO2)cc1C (configuration not stated) | 2.6% | u | -18.5% | -81.7* | 10.4%
COc1cccc(NC(=S)/C(=C(\[O-])c2cc(C)n(-c3ccccc3F)c2C)[n+]2ccc(N(C)C)cc2)c1 | x | u | x | -94.7* | 0.0%
CCCCCC(O)(c1ccc(OC)cc1)C(CN1CCOCC1)c1ccccc1 (configuration not stated) | -11.4% | u | -26.0% | -60.6* | -28.7%
O=C(CN1CCC(c2nc3ccccc3s2)CC1)N1CCCCC1 | -23.5% | u | -7.1% | -61.7* | -2.2%
CCN1CCN(c2cc(C)c3cc(NC(=O)c4cc(Br)ccc4Cl)ccc3n2)CC1 | -22.5% | x | -20.5% | -72.2* | -16.9%
O=C(CSc1nc2ccccc2[nH]1)c1c[nH]c2ccccc12 | -22.7% | 0.0% | -1.0% | -0.4 | 4.9%
